# Some structures have more than one record in an assay (separate samples or runs), and their calls can disagree. Activity calls are given as the source filed them. The calls were made as follows: active = hit-call score of the fitted dose curve at least 0.9, where 1 is the maximum; inactive = score below 0.9.
# Read-out: Matrix Metallopeptidase 1 (MMP1), MMP1 (gene 4312)
# Experiment: BSK_hDFCGF_MMP1: BioMAP Diversity Plus: hDFCGF Assay for Matrix Metallopeptidase 1 (MMP1) Biomarker Activity (AID 2283064)
# Settings: primary human foreskin fibroblasts; actives raise or lower the signal
# Method: BSK_hDFCGF is a cell-based, multiplexed-readout assay that uses foreskin fibroblast, a human skin primary cell, with measurements taken at 24 hours after chemical dosing in a 96-well plate.BSK_hDFCGF_MMP1 is an assay component measured in the BSK_hDFCGF assay. It measures MMP-1 antibody related to regulation of gene expression using ELISA technology.Data from the assay component BSK_hDFCGF_MMP1 was analyzed into 1 assay endpoint. This assay endpoint, BSK_hDFCGF_MMP1, was analyzed with bidirectional fitting relative to DMSO as the negative control and baseline of activity. Using a type of binding reporter, gain or loss-of-signal activity can be used to understand changes in the signaling as they relate to the gene MMP1. Furthermore, this assay endpoint can be referred to as a primary readout, because this assay has produced multiple assay endpoints where this one serves a signaling function. To generalize the intended target to other relatable targets, this assay endpoint is annotated to the protease intended target family, where the subfamily is matrix metalloproteinase.
# The levels of cell surface (or secreted, indicated by the prefix "s") biomarker endpoints were measured by ELISA. Overt cytotoxicity to cells in confluent adherent cultures (all systems other than the BT system) was assessed by measuring total protein levels using sulforhodamine B (SRB) staining in parallel cultures at the time of biomarker measurements, indicated as SRB endpoints. For proliferation assays for adherent cell types, individual cell types are cultured at sub-confluence and relative cell numbers quantified by SRB staining at time points optimized for each system (48 h: 3C and CASM3C systems; 72 h: BT and HDF3CGF systems; 96 h: SAg system). SRB was performed by staining cells with 0.1% SRB after fixation with 10% TCA and reading wells at 560 nm.Viability and proliferation of PBMC (T cells) was quantified by Alamar Blue reduction for the SAg and BT systems. For PBMC viability (referred to as PBMC Cytotoxicity within the assay endpoint names), cells were plated (75,000/well in a 96-well plate) and then chemical samples added for 1 h before addition of activators, SEB and TSST-1 (20 ng/mL final concentration each). Cells were incubated for 90 h. Then, Alamar Blue (20 uL/well) (Invitrogen, Cat DAL1100) was added for 6 h, and the plates were read with a fluorescence microplate reader at 546/580 nm (excitation/emission). For PBMC proliferation, cells were plated and activated as above but incubated for only 16 h prior to addition of Alamar Blue. Plates were read after 6 h.
Structure (SMILES),AC50,outcome
CCCCCCCCCC[N+](C)(C)CCCCCCCCCC,1.97 µM (active),
O=C(O)C(F)(F)C(F)(F)C(F)(F)C(F)(F)C(F)(F)F,,inactive
C1CC2OC2CC1C1CO1 (stereo not given),,inactive
CC(C)(c1ccccc1)c1ccc(O)cc1,32.8 µM (active),
Nn1cnnc1,,inactive
CCOC(=O)C(O)(c1ccc(Cl)cc1)c1ccc(Cl)cc1,,inactive
CCOCCOC(C)=O,,inactive
c1cc2ccc3cccc4ccc(c1)c2c34,,inactive
Clc1ccc(C(Cl)(Cl)Cl)cc1,,inactive
Clc1ccc(Cl)cc1,,inactive
Cc1cccc([N+](=O)[O-])c1,,inactive
CCC(C)(CC)c1cc(NC(=O)c2c(OC)cccc2OC)on1,,inactive
CN(C)CCO,,inactive
CCSC(=O)N(CC)C1CCCCC1,,inactive
O=C(N[C@H]1CN2CCC1CC2)c1cc2ccoc2cn1,,inactive
CCCCCCCCOC(=O)c1ccccc1C(=O)OCCCCCCCC,,inactive
ClC1=C(Cl)[C@]2(Cl)[C@@H]3[C@H]4C[C@H]([C@@H]5O[C@H]45)[C@@H]3[C@@]1(Cl)C2(Cl)Cl,,inactive
O=NN(c1ccccc1)c1ccccc1,,inactive
Nc1ccc(-c2ccc(N)cc2)cc1,,inactive
Cc1ccccc1CO[C@@H]1C[C@@]2(C(C)C)CC[C@]1(C)O2,,inactive

Structure (SMILES),AC50,outcome
c1ccc(-c2ccccc2)cc1,,inactive
Cc1cc2c3c(c1)C(c1ccccc1)=N[C@@H](NC(=O)c1ccncc1)C(=O)N3CC2,14 µM (active),
O=C(NC(=O)c1cc(F)c(F)cc1Cl)Nc1cc(F)ccc1N1CCC(C(=O)O)CC1,,inactive
Cc1cc(O)ccc1Cl,,inactive
Oc1ccc(Cl)cc1Cl,,inactive
CCC(C)(c1ccc(O)cc1)c1ccc(O)cc1,,inactive
CC(C)(O)C(=O)Nc1ccc([N+](=O)[O-])c(C(F)(F)F)c1,,inactive
CCCCCCCCCc1ccc(O)cc1,15.4 µM (active),
N#Cc1ccc(N(CC(N)=O)CC(F)(F)F)cc1C(F)(F)F,,inactive
CC1=C2C[C@H]3[C@@H](CC=C4C[C@@H](O)CC[C@@]43C)[C@@H]2CC[C@]12O[C@@H]1C[C@H](C)CN[C@H]1[C@H]2C,,inactive
CC(c1ccc(O)cc1)(c1ccc(O)cc1)c1ccc(O)cc1,39.2 µM (active),
CC(C)C(=O)OCC(C)(C)C(OC(=O)C(C)C)C(C)C (stereo not given),,inactive
Oc1c(Cl)c(Cl)c(Cl)c(Cl)c1Cl,33.1 µM (active),inactive
C[C@]12CCC(=O)C=C1CC[C@@H]1[C@@H]2CC[C@@]2(C)[C@H]1CC[C@]2(C)O,,inactive
CCC(C)c1cc([N+](=O)[O-])cc([N+](=O)[O-])c1O (stereo not given),,inactive
ClC(Cl)=C(c1ccc(Cl)cc1)c1ccc(Cl)cc1,31.6 µM (active),
Cc1ccc(O)c(C)c1,,inactive
C=CC(=O)NCNC(=O)C=C,,inactive
O=C(O)C(F)(F)C(F)(F)C(F)(F)C(F)(F)C(F)(F)C(F)(F)C(F)(F)C(F)(F)F,,inactive

# Source: PubChem BioAssay (EPA / NIEHS)
